{
  "source": "PubChem BioAssay (EPA / NIEHS)",
  "key": {"[1]": {"assay": "CCTE_Deisenroth_AIME_384WELL_CTox_Inactive: Cytotoxicity Assessment (CTOX) in CCTE's 384-well Estrogen Receptor Transactivation Assay without AIME metabolic competence (metabolism negative), Deisenroth Lab (AID 2284039);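 note: cell viability via live-cell protease substrate cleaved to fluorescent probe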", "procedure,_shortened": "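VM7Luc4E2 human breast cells received conditioned medium from a 2 h incubation of chemical with alginate-water microspheres (no S9), then were exposed 24 h. Viability was read as protease-substrate cleavage to a fluorescent probe; loss of signal was fitted bidirectionally over 0.002–200 uM.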"}, "[2]": {"molecular_target": "Estrogen receptor (Homo sapiens) (UniProt P03372)", "sequence (P03372 whole entry, looked up)": "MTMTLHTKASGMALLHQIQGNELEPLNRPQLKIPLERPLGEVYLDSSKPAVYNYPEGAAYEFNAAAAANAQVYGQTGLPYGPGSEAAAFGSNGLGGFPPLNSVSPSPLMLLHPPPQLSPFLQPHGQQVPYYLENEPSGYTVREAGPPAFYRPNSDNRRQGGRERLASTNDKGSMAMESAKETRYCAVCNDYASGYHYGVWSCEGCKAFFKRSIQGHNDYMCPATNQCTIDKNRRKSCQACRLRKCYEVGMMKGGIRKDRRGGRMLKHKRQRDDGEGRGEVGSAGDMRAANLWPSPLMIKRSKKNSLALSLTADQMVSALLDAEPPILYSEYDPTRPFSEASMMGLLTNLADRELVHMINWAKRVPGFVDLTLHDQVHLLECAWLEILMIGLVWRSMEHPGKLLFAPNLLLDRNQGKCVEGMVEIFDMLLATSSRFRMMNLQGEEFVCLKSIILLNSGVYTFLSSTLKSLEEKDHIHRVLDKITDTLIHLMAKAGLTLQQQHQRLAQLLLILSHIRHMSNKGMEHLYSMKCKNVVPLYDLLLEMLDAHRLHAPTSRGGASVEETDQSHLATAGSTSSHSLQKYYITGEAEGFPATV", "assay": "CCTE_Deisenroth_AIME_384WELL_LUC_Shift: CCTE's 384-well Estrogen Receptor Transactivation Assay with AIME metabolic competence data shift (ERTA luciferase; difference in metabolism positive and negative), Deisenroth Lab (AID 2284041; active = hit-call score of the fitted dose curve at least 0.9, where 1 is the maximum; inactive = score below 0.9;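 note: shift is response with S9 minus without S9 so positive means metabolism raised ER signal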)", "procedure,_shortened": "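Chemicals (0.002–200 uM, 10 points) pre-incubated 2 h with alginate-encapsulated induced male Sprague Dawley rat liver S9 or S9-free, then medium applied 24 h to VM7Luc4E2 cells; luciferase. Endpoint is per-concentration difference, S9-positive minus negative.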"}, "[3]": {"assay": "CCTE_Shafer_MEA_dev_active_electrodes_number: CCTE's Neural Network Formation Assay for Number of Active Electrodes, Shafer Lab (AID 2284040);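 note: potency for loss of active electrodes versus DMSO so lower counts are hits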", "procedure,_shortened": "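Counts electrodes per well firing at least 5 spikes/min, recorded on days 5, 7, 9 and 12 in rat cortical cultures dosed continuously from plating (treatment refreshed DIV 5, 9). Value is the area under the curve over recordings, fitted downward relative to DMSO.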"}, "[4]": {"assay": "CCTE_Shafer_MEA_dev_burst_rate: CCTE's Neural Network Formation Assay for Burst Rate, Shafer Lab (AID 2284042; active = hit-call score of the fitted dose curve at least 0.9, where 1 is the maximum; inactive = score below 0.9)", "procedure,_shortened": "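Rat primary cortical cultures on PEI/laminin MEA; compound from plating, re-dosed at DIV 5, 9 media change. Single-electrode bursts/recording length, well mean of active electrodes; AUC over DIV 5–12 recordings; loss-of-signal vs DMSO.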"}, "[5]": {"assay": "CCTE_Shafer_MEA_dev_bursting_electrodes_number: CCTE's Neural Network Formation Assay for Number of Bursting Electrodes, Shafer Lab (AID 2284043)", "procedure,_shortened": "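Rat cortical primary neurons, 48-well MEA, 16 electrodes/well; dosing DIV 0–12, re-dosed with full media change DIV 5, 9. Recordings DIV 5/7/9/12, AxIS adaptive spike detector; bursting electrode = ≥1 burst/2 min. AUC across days; loss of signal vs DMSO.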"}, "[6]": {"assay": "CCTE_Shafer_MEA_dev_per_burst_interspike_interval: CCTE's Neural Network Formation Assay for Burst Interspike Interval, Shafer Lab (AID 2284044; active = hit-call score of the fitted dose curve at least 0.9, where 1 is the maximum; inactive = score below 0.9)", "procedure,_shortened": "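Neurons from rat cortex plated onto PEI-coated MEA wells with laminin […] at 1.5 x 10^5 cells/well, then treated from day 0. Media and compound fully replaced on DIV 5 and 9. Extracellular spontaneous firing recorded four times; interspike interval per burst summarised as AUC.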"}, "[7]": {"assay": "CCTE_Shafer_MEA_dev_burst_duration_mean: CCTE's Neural Network Formation Assay for Mean Burst Duration, Shafer Lab (AID 2284045; active = hit-call score of the fitted dose curve at least 0.9, where 1 is the maximum; inactive = score below 0.9)", "procedure,_shortened": "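Rat cortical cultures, 1.5 x 10^5 cells/well with laminin drop; continuous dosing days 0–12, media plus treatment refreshed DIV 5, 9. AxIS adaptive spike detection; mean single-electrode burst duration, AUC over four recordings, negative direction vs DMSO.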"}, "[8]": {"assay": "CCTE_Shafer_MEA_dev_interburst_interval_mean: CCTE's Neural Network Formation Assay for Mean Interburst Interval, Shafer Lab (AID 2284046; active = hit-call score of the fitted dose curve at least 0.9, where 1 is the maximum; inactive = score below 0.9)", "procedure,_shortened": "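Rat cortical neurons, 1.5 x 10^5 cells/well, 48-well MEA; compound from day 0 through DIV 12, media and treatment renewed DIV 5/9. Recordings DIV 5, 7, 9, 12; well-mean interburst interval → trapezoidal AUC, loss direction vs DMSO.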"}, "[9]": {"assay": "CCTE_Shafer_MEA_dev_inter_network_spike_interval_mean: CCTE's Neural Network Formation Assay for Mean Inter-network Spike Interval, Shafer Lab (AID 2284047; active = hit-call score of the fitted dose curve at least 0.9, where 1 is the maximum; inactive = score below 0.9)", "procedure,_shortened": "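Primary rat cortical neurons on PEI-coated 48-well MEAs (16 electrodes/well) were exposed from plating day 0 to DIV 12, with dosing renewed at DIV 5 and 9. Recordings at DIV 5, 7, 9, 12 were collapsed by trapezoidal AUC, loss-of-signal fit vs DMSO.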"}, "[10]": {"assay": "CCTE_Shafer_MEA_dev_network_spike_number: CCTE's Neural Network Formation Assay for Number of Network Spikes, Shafer Lab (AID 2284048; active = hit-call score of the fitted dose curve at least 0.9, where 1 is the maximum; inactive = score below 0.9;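 note: synchronized bursts across electrodes counted on days 5 7 9 12 and integrated as AUC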)", "procedure,_shortened": "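Rat cortical primary cultures on 48-well MEA (16 electrodes/well); continuous exposure DIV 0–12, full medium and treatment exchange DIV 5, 9. Readout: network spike count, AxIS adaptive detection, recordings DIV 5/7/9/12 collapsed to AUC; loss-of-signal fit, DMSO baseline.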"}, "[11]": {"assay": "CCTE_Shafer_MEA_dev_network_spike_peak: CCTE's Neural Network Formation Assay for Mean Number of Electrodes in Network Spike, Shafer Lab (AID 2284049; active = hit-call score of the fitted dose curve at least 0.9, where 1 is the maximum; inactive = score below 0.9;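 note: fitted for loss of signal meaning fewer electrodes in network spikes than DMSO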)", "procedure,_shortened": "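Network-spike peak electrode count from recordings on days 5, 7, 9 and 12 was combined as trapezoidal area under the curve. Rat cortical cultures were treated continuously from plating, with compound renewed at each feed (DIV 5, 9); fits versus DMSO.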"}, "[12]": {"assay": "CCTE_Shafer_MEA_dev_spike_duration_mean: CCTE's Neural Network Formation Assay for Mean Spike Duration, Shafer Lab (AID 2284051; active = hit-call score of the fitted dose curve at least 0.9, where 1 is the maximum; inactive = score below 0.9)", "procedure,_shortened": "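Rat cortical primary cultures, 48-well MEA (16 electrodes/well); compound from plating, renewed DIV 5, 9. Network spike duration (AxIS adaptive detector) recorded DIV 5/7/9/12, combined as trapezoidal AUC; loss direction vs DMSO.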"}, "[13]": {"assay": "CCTE_Shafer_MEA_dev_network_spike_duration_std: CCTE's Neural Network Formation Assay for Standard Deviation of Network Spike Duration, Shafer Lab (AID 2284052; active = hit-call score of the fitted dose curve at least 0.9, where 1 is the maximum; inactive = score below 0.9;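 note: hits are decreases in network spike duration SD versus DMSO vehicle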)", "procedure,_shortened": "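Rat cortical cultures, 1.5 x 10^5 cells/well, exposed continuously from plating to DIV 12 with media/compound renewal at DIV 5, 9. Spontaneous activity recorded DIV 5/7/9/12, AxIS adaptive spike detector; AUC across days; negative direction vs DMSO.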"}, "[14]": {"assay": "CCTE_Shafer_MEA_dev_per_network_spike_spike_number_mean: CCTE's Neural Network Formation Assay for Mean Number of Spikes in a Network Spike, Shafer Lab (AID 2284053; active = hit-call score of the fitted dose curve at least 0.9, where 1 is the maximum; inactive = score below 0.9)", "procedure,_shortened": "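Rat cortical primary cultures on 48-well MEA; compound from day 0, re-dosed with full media change DIV 5, 9. Recorded DIV 5, 7, 9, 12; spikes in 0.05 s window at network-spike peak ÷ total network spikes; AUC; loss vs DMSO.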"}, "[15]": {"assay": "CCTE_Shafer_MEA_dev_per_network_spike_spike_percent: CCTE's Neural Network Formation Assay for Percent of Spikes in a Network Spike, Shafer Lab (AID 2284054; active = hit-call score of the fitted dose curve at least 0.9, where 1 is the maximum; inactive = score below 0.9)", "procedure,_shortened": "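Read-out: percent of spikes falling in a 0.05 s window at network-spike peak, from spontaneous MEA recordings on days 5, 7, 9 and 12; trapezoidal AUC; loss of signal versus DMSO. Rat cortical cultures, compound present throughout.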"}, "[16]": {"assay": "CCTE_Shafer_MEA_dev_LDH: CCTE's Lactate Dehydrogenase Assay for Cytotoxicity in the Neural Network Formation Assay, Shafer Lab (AID 2284068)", "procedure,_shortened": "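Rat cortical primary neurons, MEA culture; dosing day 0–12, full medium plus compound exchange DIV 5, 9. Read-out: LDH enzyme activity, spectrophotometric. DMSO = negative control/baseline; signal loss → cytotoxicity.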"}, "[17]": {"assay": "CCTE_Shafer_MEA_dev_AB: CCTE's Alamar Blue Assay for Cytotoxicity in the Neural Network Formation Assay, Shafer Lab (AID 2284083);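 note: resazurin reduction fluorescence as viability of cultured neurons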", "procedure,_shortened": "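Rat cortical primary cultures, 1.5 x 10^5 cells/well on MEA; continuous compound exposure over 12 days of network development, re-dosed with full medium change DIV 5 and 9. Alamar Blue fluorescence; loss of signal = cytotoxicity vs DMSO baseline.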"}},
  "note": "Inconclusive results are not listed. Activity calls are given as the source filed them. Rule for the calls, unless noted: active = hit-call score of the fitted dose curve at least 0.9, where 1 is the maximum; inconclusive = response in the unintended direction; inactive = score below 0.9.",
  "data": [
    {"molecule": "Cc1ccc(C(C)(C)C)c(O)c1", "values": [
      {"measurement": "outcome", "setting": "[1]", "value": "inactive"},
      {"measurement": "outcome", "setting": "[2]", "value": "inactive"}
    ]},
    {"molecule": "Cc1occc(=O)c1O", "values": [
      {"measurement": "outcome", "setting": "[1]", "value": "inactive"}
    ]},
    {"molecule": "O=C(O)c1cccnc1", "values": [
      {"measurement": "outcome", "setting": "[1]", "value": "inactive"}
    ]},
    {"molecule": "CC(C)OC(=O)C(C)(C)Oc1ccc(C(=O)c2ccc(Cl)cc2)cc1", "values": [
      {"measurement": "outcome", "setting": "[1]", "value": "inactive"},
      {"measurement": "outcome", "setting": "[2]", "value": "inactive"}
    ]},
    {"molecule": "CC(C)NCC(O)c1ccc(O)c(O)c1", "note": "(stereo not drawn)", "values": [
      {"measurement": "AC50", "setting": "[1]", "value": "100000 nM (active)"}
    ]},
    {"molecule": "CC1=C(C)S(=O)(=O)CCS1(=O)=O", "values": [
      {"measurement": "AC50", "setting": "[1]", "value": "100000 nM (active)"},
      {"measurement": "outcome", "setting": "[2]", "value": "inactive"}
    ]},
    {"molecule": "C/C=C/C=C/C(=O)O", "values": [
      {"measurement": "outcome", "setting": "[1]", "value": "inactive"}
    ]},
    {"molecule": "CC(=O)CC(c1ccccc1)c1c(O)c2ccccc2oc1=O", "note": "(stereo not drawn)", "values": [
      {"measurement": "outcome", "setting": "[1]", "value": "inactive"},
      {"measurement": "AC50", "setting": "[3]", "value": "2980 nM (active)"},
      {"measurement": "outcome", "setting": "[4]", "value": "inactive"},
      {"measurement": "AC50", "setting": "[5]", "value": "2980 nM (active)"},
      {"measurement": "outcome", "setting": "[6]", "value": "inactive"},
      {"measurement": "outcome", "setting": "[7]", "value": "inactive"},
      {"measurement": "outcome", "setting": "[8]", "value": "inactive"},
      {"measurement": "outcome", "setting": "[9]", "value": "inactive"},
      {"measurement": "outcome", "setting": "[10]", "value": "inactive"},
      {"measurement": "AC50", "setting": "[11]", "value": "2980 nM (active)"},
      {"measurement": "outcome", "setting": "[12]", "value": "inactive"},
      {"measurement": "outcome", "setting": "[13]", "value": "inactive"},
      {"measurement": "AC50", "setting": "[14]", "value": "2980 nM (active)"},
      {"measurement": "outcome", "setting": "[15]", "value": "inactive"},
      {"measurement": "outcome", "setting": "[16]", "value": "inactive"},
      {"measurement": "outcome", "setting": "[17]", "value": "inactive"}
    ]},
    {"molecule": "Nc1nc(=S)c2[nH]cnc2[nH]1", "values": [
      {"measurement": "outcome", "setting": "[1]", "value": "inactive"},
      {"measurement": "outcome", "setting": "[2]", "value": "inactive"}
    ]},
    {"molecule": "O=C1O[C@H]([C@H](O)CO)C(O)=C1O", "values": [
      {"measurement": "outcome", "setting": "[1]", "value": "inactive"}
    ]},
    {"molecule": "CCOCCOCCO", "values": [
      {"measurement": "outcome", "setting": "[1]", "value": "inactive"}
    ]},
    {"molecule": "O=[Si]=O", "values": [
      {"measurement": "outcome", "setting": "[1]", "value": "inactive"},
      {"measurement": "outcome", "setting": "[2]", "value": "inactive"}
    ]},
    {"molecule": "CN(C)CCCN(C)CCCN(C)C", "values": [
      {"measurement": "outcome", "setting": "[1]", "value": "inactive"},
      {"measurement": "outcome", "setting": "[2]", "value": "inactive"}
    ]},
    {"molecule": "O=C1CCCCC1", "values": [
      {"measurement": "outcome", "setting": "[1]", "value": "inactive"},
      {"measurement": "outcome", "setting": "[2]", "value": "inactive"}
    ]},
    {"molecule": "CCCCC(CC)CO", "note": "(stereo not drawn)", "values": [
      {"measurement": "outcome", "setting": "[1]", "value": "inactive"}
    ]},
    {"molecule": "C/C=C/c1ccc(OC)cc1", "values": [
      {"measurement": "outcome", "setting": "[1]", "value": "inactive"}
    ]},
    {"molecule": "CCCCCCC(CCCCCCCCCCC(=O)OCC(COC(C)=O)OC(C)=O)OC(C)=O", "note": "(stereo not drawn)", "values": [
      {"measurement": "outcome", "setting": "[1]", "value": "inactive"},
      {"measurement": "outcome", "setting": "[2]", "value": "inactive"}
    ]},
    {"molecule": "NC=O", "values": [
      {"measurement": "outcome", "setting": "[1]", "value": "inactive"}
    ]},
    {"molecule": "CC(=O)O", "values": [
      {"measurement": "outcome", "setting": "[1]", "value": "inactive"}
    ]},
    {"molecule": "CC(C)c1cccc(C(C)C)c1", "values": [
      {"measurement": "outcome", "setting": "[1]", "value": "inactive"},
      {"measurement": "outcome", "setting": "[2]", "value": "inactive"}
    ]},
    {"molecule": "Oc1ccccc1O", "values": [
      {"measurement": "AC50", "setting": "[1]", "value": "51800 nM (active)"}
    ]},
    {"molecule": "CSc1ccc(Oc2ccc(S(N)(=O)=O)cc2CN(C)C)cc1C", "values": [
      {"measurement": "outcome", "setting": "[1]", "value": "inactive"},
      {"measurement": "outcome", "setting": "[2]", "value": "inactive"}
    ]},
    {"molecule": "NC1CCCCC1", "values": [
      {"measurement": "outcome", "setting": "[2]", "value": "inactive"}
    ]}
  ]
}
